Drawing on PubChem BioAssay (NCI), this text covers growth for 40 compounds.

The panel holds about 83,000 compounds, 20% with a hit somewhere; the sample as a whole holds those more often.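 Interpretation: 100, growth as untreated; towards 0, rising growth inhibition; 0, no net growth; 0 to -100, cell death. Compounds scoring below 10 were considered active.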 Calls of active or inactive are those of the source.

This experiment has as its system MDA-MB-468 breast. Description: NCI-60 one-dose screen, 48 h (100 = growth as untreated, 0 = no growth, -100 = all killed). The conditions noted are these: 10 µM unless noted.
Regarding `COc1ccc(/C=C/C(=O)c2ccc([N+](=O)[O-])cc2)cc1`, the growth was 94.4% (inactive).
With `Cc1ccc(C2=NN(c3ccc(S(N)(=O)=O)cc3)C(c3cn(-c4ccccc4)nc3-c3ccccc3)C2)cc1` (stereo not given) the figure was 112% (inactive); with `C=C1CCC2C3(C)COC(C)(C)OC3CCC2(C)C1C/C=C1/C(=O)OCC1Oc1ccccc1OC` (stereo not given), 60.6% (inactive); with `COc1cc(NC(=O)CSc2nc3ccc(C)cc3c(=O)n2-c2ccccc2)cc(OC)c1OC`, 69.8% (inactive).
Turning to `O=C1NN(C(=O)c2ccccc2)C(c2ccc(Cl)c(Cl)c2)=C/C1=C\c1ccc([N+](=O)[O-])cc1`, the growth was 84.2% (inactive).
Turning to `O=C(Cc1ccc(Nc2ccnc(C(F)(F)F)c2)cc1)N/N=C/c1ccccc1O`, the growth was 8.1% (active).
Take `Cc1nc([P+](c2ccccc2)(c2ccccc2)c2ccccc2)c(N2CCCCC2)o1`: the growth is 0.108% (active).
As to `O=C(Nc1ccc(I)cc1F)c1cc(I)ccc1O`, the growth was -13.2% (active).
With `Cc1nn(-c2ccc(-c3ccc(OC(F)(F)F)cc3)cc2)c2nc(-c3ccccc3)nc(N)c12` the figure was 82.6% (inactive).
Take `CC1=C[C@@H]2c3c(c(O)c(O)c4oc5cc(O)cc(O)c5c(=O)c34)[C@@H](c3cc(O)c(O)c4oc5cc(O)cc(O)c5c(=O)c34)[C@@H]2C(C)(C)C1`: the growth is -19.5% (active).
With `N/C(=N\c1nc2ccccc2s1)NC(=O)Nc1ccccc1Cl` the figure was 16.6% (inactive).
As to `O=S(=O)(NCCCNc1nccc(-c2c(-c3cccc(F)c3)nc3occn23)n1)c1ccc(F)cc1`, the growth is 26.7% (inactive).
On to `O=S(=O)(NC1CC2CCC1C2)c1ccc2c(c1)C(=NO)c1cc(S(=O)(=O)NC3CC4CCC3C4)ccc1-2` (stereo not given), for which the growth was -61.9% (active).
With `CC(C)N(CCNc1nc(C(Cl)(Cl)Cl)nc2cc(Cl)ccc12)C(C)C` the figure was -50% (active); with `C=C[C@@H]1C[C@H](O)Cc2cc(F)ccc2N1`, 88.7% (inactive).
In the case of `Cn1cc(-c2csc(-c3cn(CCNC(=O)OC(C)(C)C)c4ccccc34)n2)c2cccnc21`, the growth is 23.4% (inactive).
With `CCCc1c(C)nc2scc(-c3ccc(Cl)cc3)n2c1=O`, the growth was 97.9% (inactive).
As for `CCCCCCCCCCCC[N+](C)(C)Cc1ccccc1`, the figure is -26.4% (active); as for `O=C(O)COc1c(Cl)cc([N+](=O)[O-])cc1Cl`, 99.4% (inactive).
On to `O=C(CCl)N(c1ccccc1)c1ccccc1`, for which the growth is 104% (inactive).
As for `COc1cc2cn3c4ccc(O)cc4[nH]c(=O)c3c2cc1OC`, the growth is -27.4% (active).
As for `CCOC(=O)N1CCN(c2nc(Nc3cc(C)[nH]n3)c3ccccc3n2)CC1`, the growth is 30.6% (inactive).
For `C[C@@H](C[C@H](CC1CC1)c1ccccc1)c1ccc2ccccc2c1`, the growth was 101% (inactive).
Turning to `O=C1/C(=C/c2ccc(Cl)cc2)N=C(c2ccccc2)N1CCc1cccs1`, the growth was 72.4% (inactive).
As for `N#Cc1c(NCc2ccccc2I)sc2c1CCCCC2`, the figure is 97.1% (inactive); as for `O=c1c2cc(F)ccc2sc2c(Nc3cccnc3)nc3ccccc3c12`, 76.4% (inactive).
Take `Cc1ccc(/C=N/NC(=O)CSc2nc3ccccc3c(=O)n2Cc2ccc(S(N)(=O)=O)cc2)cc1`: the growth was 81.2% (inactive).
With `COc1ccc(/C=C(\C#N)c2cc(OC)c3c(c2)OCO3)cc1` the figure was -4.06% (active); with `COc1ccc(Nc2[nH]n3c(=O)cc(C)nc3c2C(N)=O)c(OC)c1`, 97.3% (inactive); with `CC1=CC(=O)C2=C(C)CC(OC(=O)CCc3ccccc3)[C@@H]3[C@H](OC(=O)[C@@H]3C)[C@@H]12` (stereo not given in full), 79.4% (inactive).
In the case of `O=S(=O)(OCCO)c1ccccc1`, the growth was 97% (inactive).
As for `COc1cccc(C(=O)OCC(O)C(=O)NC23CC4CC(CC(C4)C2)C3)c1` (stereo not given), the figure is 88% (inactive).
With `O=[N+]([O-])c1ccc2nc(N/N=C/c3ccc(O)cc3)sc2c1` the figure was 64.2% (inactive); with `N#CC1=C(N)Oc2c(sc3c(Br)cccc23)C1c1ccc(F)cc1` (stereo not given), 11% (inactive); with `O=C(Nn1c(NCC(=O)N2c3ccccc3Sc3ccccc32)nnc1-c1ccc(O)cc1)c1ccccc1`, 104% (inactive).
As for `O=C(Nc1ccc(Cl)cc1)Nc1ccc(Cl)c(C(F)(F)F)c1`, the figure is 10.3% (inactive).
For the compound `COc1ccc(CNc2nccnn2)cc1`, the growth was 88% (inactive).
Regarding `CCCc1cc(C(N)=S)ccn1`, the growth was 102% (inactive).
As for `Nc1nnc(-c2ccc3ccccc3c2O)o1`, the figure is 96.5% (inactive); as for `O=C(Nc1ccccc1)c1sc(-c2ccccc2)cc1O`, 107% (inactive).
